Rows were chosen to be rich in hits. Some 3.7% of all compounds tested hit in one or more screens of this group.
Anthrax LF prot – blocks Bacillus anthracis lethal factor protease | actives 0.12% (n = 360,000) | inhibition, % at 10 µM | multiplex microsphere protease cleavage assay, LF | P15917; note: plate controls were buffer without enzyme for full effect and enzyme alone for no effect
BoNT A protease – inhibitors of Botulinum neurotoxin A light chain protease. multiplex microsphere protease substrate cleavage, flow cytometry. actives 0.17% (n = 360,000). inhibition, % at 10 µM; note: plate controls were buffer without enzyme for full effect and enzyme alone for no effect
BoNT F protease – blocks Botulinum neurotoxin F light chain protease | Multiplex microsphere protease cleavage assay, flow cytometry | inhibition, % at 10 µM | actives 0.22% (n = 360,000) | AID 588497; in the data active = inhibition above about 35%, passing the limit was not always enough; inconclusive = no clear call, values can overlap the other calls; note: plate controls were buffer without enzyme for full effect and enzyme alone for no effect
MazEF act – activators of E. coli MazEF toxin-antitoxin RNase; FAM/BHQ RNA-DNA oligo cleavage fluorescence, 5 h; activation, % at 20 µM; actives 0.32% (n = 350,000); AID 504720; in the data active = activation above about 50%
Autofluor counter – flagged as autofluorescent in microsphere protease counterscreen | compound autofluorescence counterscreen, microsphere flow cytometry; active compounds read high | actives 3.1% (n = 360,000) | fluorescence intensity (test concentration not listed) | AID 624483; in the data active = fluorescence intensity above about 16000; inconclusive = no clear call, values can overlap the other calls
Starred values were filed as active, the others as inactive; i = inactive; u = inconclusive; x = not tested or not shown; + = active, no number. Cut-off read from the data, not from the text of the source, unless noted: active = inhibition above about 30%; inconclusive = no clear call, values can overlap the other calls; inactive = below that.

SMILES | Anthrax LF prot | BoNT A protease | BoNT F protease | MazEF act | Autofluor counter
O=C(O)c1oc2ccccc2c1CSc1ccc(Cl)cc1 | -10 | 2 | 10 | -6 | 3115
Clc1cccc(Cl)c1Cn1cc(Br)cn1 | -1 | 1 | 3 | -19 | 16279*
Cc1ccc(NC(=O)CSc2nc(-c3ccco3)cc(C(F)(F)F)n2)cc1C | 0 | -4 | -10 | 4 | 17763*
COc1ccc(-c2ccc(SCC(=O)N3CCOCC3)nn2)cc1OC | 0 | 0 | 7 | -13 | 11309
Cc1cnn(C2CCN(C)CC2)c1N | -4 | -2 | -7 | -2 | 16760*
O=C(CSc1nnc2scc(-c3ccccc3)n12)c1ccc2c(c1)OCCO2 | -2 | 1 | 6 | 55* | 5635
N#CC(C#N)=C1C=C2C=C(N3CCCCC3)CCC2CC1 (centres undefined) | x | x | x | + | x
O=C(NNC(=O)c1ccccc1[N+](=O)[O-])c1ccc(NC(=O)c2ccccc2)cc1 | 2 | -1 | -1 | 0 | 6022
COc1ccccc1NS(=O)(=O)c1ccc(C(=O)N2CC(C)OC(C)C2)cc1 (centres undefined) | -1 | 0 | -1 | 5 | 4000
Nc1nc(Cn2nnc(-c3ccccc3Cl)n2)nc(N2CCOCC2)n1 | -4 | u | -4 | -7 | 23188*
C/C(=N\NC(=O)C(C)Oc1ccc([N+](=O)[O-])cc1)c1ccccn1 (centres undefined) | -5 | u | -4 | 5 | 24747*
O=C(COC(=O)c1n[nH]c(=O)c2ccccc12)Nc1ccccc1F | -5 | 0 | 2 | -4 | 3495
CN[C@H]1C[C@H]2c3[nH]c4ccc(-c5cccc(C)c5)cc4c3CCN2C[C@H]1[C@H](C)O | -8 | 1 | -22 | -16 | 3515
CCn1c(Cc2ccccc2)nnc1SCC(=O)NC(C)(C)C | -5 | -1 | -8 | 5 | 11399
CN1CCc2[nH]c3ccc(C(=O)NN)cc3c2C1 | -2 | 4 | -2 | -4 | 20838*
CCCn1c(COc2ccccc2)nc2ccccc21 | -2 | 6 | 42* | 5 | 3009
CCOC(=O)C1(C)CCCN(C(=O)c2ccc3c(c2)OCO3)C1 (centres undefined) | -6 | 0 | 4 | x | 3401
O=C(NC(=S)Nc1ccc(O)cc1)c1ccccc1Cl | -2 | 0 | 0 | 8 | 3528
CSc1nnc(-c2cnccn2)n1C | 0 | -1 | -5 | 14 | 23864*
O=C(c1ccc2c(=O)n(Cc3ccc(Cl)cc3)c(=S)[nH]c2c1)N1CCCC1 | 1 | -4 | -6 | 1 | 4933
O=S(=O)(c1ccccc1)c1nc(-c2ccco2)oc1NCCCN1CCOCC1 | -2 | 1 | 16 | 10 | 4174
CCN1CCN(C(CNS(=O)(=O)c2ccc(Cl)cc2)c2ccccc2)CC1 (centres undefined) | 1 | -2 | 8 | 5 | 4667
COc1ccc(NC(=O)c2oc3ccccc3c2NC(=O)C2CC2)cc1 | 1 | 4 | 5 | 8 | 20675*
O=C(NCCCCNC(=O)C1CCCC1)C1CCCC1 | 0 | 0 | 2 | 0 | 22858*
C=CCn1c(SCc2ccccc2C#N)nnc1-c1ccccc1O | 0 | 2 | 6 | 3 | 21434*
SMILES | Anthrax LF prot | BoNT A protease | BoNT F protease | MazEF act | Autofluor counter
C=C(C)C1CC=C(C)/C(=N/NC(=O)CNc2ccc(OCC)cc2)C1 (centres undefined) | -13 | u | 0 | 14 | 21006*
CC/C(=N/Nc1ccc(Cl)cc1)c1cnnc(SC)n1 | 0 | 0 | -5 | -18 | 2241
O=C(COC(=O)c1cc(Br)ccc1O)NCCC1=CCCCC1 | -11 | 0 | 6 | -7 | 3629
Cc1ccc(NC(=O)N/C=C/c2ccco2)c(C)c1 | 2 | 2 | 2 | -13 | 16016
O=C(CCS(=O)(=O)c1ccccc1)NNC(=O)CSc1ccccc1F | 1 | 0 | 3 | 8 | 3432
CCc1ccc(C(=O)CSc2n[nH]c(C)n2)cc1 | -3 | -1 | -2 | -7 | 21979*
COc1cc(C2=NOC(C(=O)Nc3ccc(C)cc3)C2)cc(OC)c1OC (centres undefined) | -2 | 2 | 1 | -2 | 19324*
CCc1nc(SCC(=O)NCCc2ccccc2)c2oc3ccccc3c2n1 | 3 | 0 | -15 | -9 | 10100
CC(=O)Nc1cc(-c2ccc(C(=O)N3CCOCC3)cc2)cn2c(-c3cccc(C(F)(F)F)c3)cnc12 | -6 | 0 | 1 | x | 3568
COc1ccc(-c2nnn(CC(=O)N(C3CCCCC3)C(C)C(=O)NC3CCCC3)n2)cc1OC (centres undefined) | -3 | 0 | -1 | -2 | 23408*
Cn1c(C(=O)N2CCN(Cc3ccc4c(c3)OCO4)CC2)cc2sccc21 | -4 | -1 | -1 | -1 | 16552*
COc1nc(OCCNS(=O)(=O)c2ccc(C)cc2)nc(N(C)C)n1 | 8 | 1 | -7 | 4 | 3636
COc1ccc(CN(C(=O)CN2C(=O)COc3ccccc32)C2CCCC2)c(OC)c1 | 2 | 2 | 3 | -5 | 21877*

Source: PubChem BioAssay
